# Screens deposited in PubChem BioAssay by National Center for Advancing Translational Sciences (NCATS).
# pAkt inh = inhibitors of Akt phosphorylation; activity change, % for hits at 50 µM; 360,000 compounds, 0.32% hits; Neuro2A IGF-stimulated pAkt S473 HTRF, 20 min; active compounds read low; in the data active = activity change below about -80%; note: % is set by controls: 0 for no effect and ±100 for the full control effect
#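 Single-point screen (50 µM final compound) in Neuro2A cells stimulated 20 min with 6 nM IGF at 37 deg C. After lysis, Ser473-phosphorylated Akt read by HTRF (ex 330 nm, em 615/665 nm) as the 665/615 ratio.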
# TCR activator = T cell receptor activation; primary human leukocytes, anti-CD3, IL-2 HTRF, 48 h; Potency, µM (titrated, usually from 9.22 µM), inactives show at the highest dose activation of IL-2 secretion, hits mostly activators; 330,000 tested, under 10 active; AID 504894; active = well fitted activation curve with a large enough effect; note: % of control where 0% means no effect
#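 Primary human leukocytes incubated 48 hr with anti-CD3 beads plus compound, without co-stimulation. Secreted IL-2 measured by HTRF (europium cryptate/d2 anti-IL-2 pair, 320 nm excitation, 665 nm emission).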
# TSHR antag = antagonists of human thyroid stimulating hormone receptor; AID 504810; TSHR-expressing cells, TSH-stimulated cAMP HTRF, 2 h; active compounds read low; P16473; 330,000 compounds, 0.2% hits; activity change, negative = inhibition, % at 11.5 µM;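 active = activity change below a set negative limit, meaning inhibition stronger than a set level, cut at about -70% in these data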; note: % is set by controls: 0 for no effect and ±100 for the full control effect
# Target sequence (P16473 whole entry, looked up): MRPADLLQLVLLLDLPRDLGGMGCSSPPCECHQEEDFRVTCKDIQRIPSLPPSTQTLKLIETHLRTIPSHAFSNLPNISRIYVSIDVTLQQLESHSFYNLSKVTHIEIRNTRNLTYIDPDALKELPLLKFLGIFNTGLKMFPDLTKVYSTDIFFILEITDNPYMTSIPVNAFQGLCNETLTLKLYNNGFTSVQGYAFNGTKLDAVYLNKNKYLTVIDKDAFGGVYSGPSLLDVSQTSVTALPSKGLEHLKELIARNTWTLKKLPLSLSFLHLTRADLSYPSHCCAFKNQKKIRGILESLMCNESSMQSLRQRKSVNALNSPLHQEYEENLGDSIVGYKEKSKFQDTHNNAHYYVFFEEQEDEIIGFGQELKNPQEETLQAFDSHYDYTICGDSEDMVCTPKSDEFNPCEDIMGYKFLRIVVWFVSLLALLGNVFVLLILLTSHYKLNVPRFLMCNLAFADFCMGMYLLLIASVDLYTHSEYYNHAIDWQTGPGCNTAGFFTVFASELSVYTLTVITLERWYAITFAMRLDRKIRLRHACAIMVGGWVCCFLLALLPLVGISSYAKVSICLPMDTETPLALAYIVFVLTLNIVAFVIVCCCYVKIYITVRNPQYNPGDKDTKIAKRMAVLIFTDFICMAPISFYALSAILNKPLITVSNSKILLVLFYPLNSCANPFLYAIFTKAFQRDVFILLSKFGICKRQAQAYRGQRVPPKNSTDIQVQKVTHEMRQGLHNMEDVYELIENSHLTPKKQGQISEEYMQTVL
#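 Antagonism was scored as loss of TSH-driven cAMP in TSHR cells, stimulated with 4nM TSH (EC80) for 2 hours at 37 deg C and detected by homogeneous HTRF competition immunoassay.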
# CCT modulator = modulators of cytosolic chaperonin (CCT/TRiC) activity | 360,000 compounds, 0.3% hits | purified chaperonin ATPase assay, HTRF ADP detection, 30 min | activity change, % (no concentration beside the values), hits read low; in the data active = activity change below about -30%; note: % is set by controls: 0 for no effect and ±100 for the full control effect
#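 TRiC at 40 or 20 nM final (batch-dependent) in 30 mM Tris pH 7.4, 100 mM KCl, 5 mM MgCl2, 1 mM DTT, with compound at single 76 uM and 10 uM ATP, 30 min at 37 deg C. ADP detected by HTRF Transcreener, 665/615 ratio.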
# An asterisk follows results filed as active; i = inactive; . = no result given; [ ] = remark or other dose. Shown are actives, neighbours in structure and some others; about 0.74% of the full set was active somewhere.
SMILES,pAkt inh,TCR activator,TSHR antag,CCT modulator
COc1ccc2nc(-c3ccccc3)[nH]c(=O)c2c1,i,0%,.,-2
CCOc1ccccc1-c1nc(C(N)=O)c2[nH]c(=O)n(-c3cccc(C)c3)c2n1,i,6%,1,2
CCn1cc(/C=C(\NC(=O)c2ccc(C)cc2)C(=O)NCCCN2CCOCC2)c2ccccc21,i,0%,-3,0
CC/C(=N/O)c1cnnc(SC)n1,i,4%[46.1 µM],13,-5
CC(NC(=O)Nc1nnc(C(F)(F)F)s1)(C(F)(F)F)C(F)(F)F,i,2%,-94*,0
COc1ccccc1CCNC(=O)CNC(=O)c1ccc2ccccc2c1,i,-1%,6,-1
O=CN1CCN(C(=O)CC(c2ccccc2)c2cc(Br)ccc2O)CC1 (stereo not given),i,10%,-9,-2
O=C(C[C@@H]1C/C=C\C[C@H](Cc2ccc(F)cc2)C(=O)OCCNC1=O)NCCO,i,-5%,-9,-2
Cc1ccc(C(=O)n2nc(-c3ccccc3)nc2NCc2ccco2)cc1,i,-2%,13,-60*
CC(=O)N1c2ccc(S(=O)(=O)NCCC(=O)Nc3ccc(C)c(Cl)c3)cc2CC1C (stereo not given),i,-18%,-2,1
COc1cccc(-c2cc(C(=O)Nc3cc(C)n(Cc4ccc(Cl)cc4)n3)no2)c1,i,0%,-74*,0
Cc1ccc2nc(NC(=O)C3CCN(S(=O)(=O)c4cc([N+](=O)[O-])ccc4Cl)CC3)sc2c1,i,-4%[46.1 µM],-42,-1
Cc1ccc2nc(CC(O)(c3ccccc3)c3ccccc3)ccc2c1,i,.,.,0
CCc1ccc(/C=C/C(=O)c2cc(Br)ccc(=O)c2O)cc1,.,2%,-87*,0
OC(COc1cccc2ccccc12)CN1CCOCC1 (stereo not given),i,-2%,.,-1
Cc1ccc(C(=O)CSc2nc3cccnc3n2C)cc1,-106%*,0%,-9,-1
CS(=O)(=O)Nc1ccccc1C(=O)NC1CC2CCC1C2 (stereo not given),i,-1%,4,-3
CCN1CCN(C2=C(NS(=O)(=O)c3ccc(NC(C)=O)cc3)C(=O)c3ccccc3C2=O)CC1,.,4%,11,0
COc1cc(NC(=O)c2ccccc2F)c(OC)cc1NC(=O)CN1CCCCC1,i,-32%,2,-2
CCCCOCCCNC(=O)c1c(-c2ccccc2)noc1C,-122%*,-5%,-8,0
COc1ccc(CNC(=O)CCS(=O)(=O)c2cc3c(cc2Cl)NC(=O)CO3)cc1,i,2%,-120*,-1
COc1ccc(NC(=O)C(c2ccncc2)n2c(=O)c(-c3ccco3)nc3ccccc32)cc1 (stereo not given),i,.,.,.
CCOc1ccc(S(=O)(=O)N(C)CC(=O)NCc2ccccn2)cc1,i,-40%,4,0
O=C(COC(=O)c1cccnc1)Nc1ccc2c(c1)OCO2,i,1%,1,1
COCCn1nnnc1C(c1cc2cccc(C)c2[nH]c1=O)N1CCN(c2ccccc2F)CC1 (stereo not given),-90%*,-4%,-6,2
SMILES,pAkt inh,TCR activator,TSHR antag,CCT modulator
O=[N+]([O-])c1ccc(S(=O)(=O)c2ccccc2)nc1,i,-5%,-98*,0
COc1cccc(NC(=O)CSc2nnc(-c3cccs3)n2C)c1,-107%*,8%,26,0
Nc1ccccc1N1CCN(C(=O)c2ccccc2)CC1,-103%*,5%[46.1 µM],0,-3
COc1ccc2cc(S(=O)(=O)NCc3cccnc3)ccc2c1,i,1%,-9,-1
COc1ccccc1NC(=O)Nc1nc(C(N)Cc2ccccc2)cs1 (stereo not given),i,.,.,-30*
O=C(O)c1cc2nc3c(c(C(F)(F)F)n2n1)CCc1ccccc1-3,-114%*,-3%,-3,1
Cc1ccc(NC(=S)NC2CCCC2)c(C)c1,i,3%,-6,0
CCOc1cc(/C=C/c2ccc3cccc([N+](=O)[O-])c3n2)cc(Cl)c1O,i,4%[46.1 µM],-72*,0
CC(C)(C)c1cc(=O)n2c(C#N)c(C#N)nc2[nH]1,-89%*,-5%,0,0
CC(C)C(O)(C#CCN1CCCCCC1)c1ccccc1 (stereo not given),i,-2%,32,-38*
O=[N+]([O-])c1ccc(N=Nc2ccc(O)cc2O)cc1,i,0%,-74*,1
CSc1ccccc1OCc1cc(C(=O)N(C)CC2COCCO2)no1 (stereo not given),i,-1%,-1,-1
O=c1[nH]nnc2cc(Cl)ccc12,i,-3%,.,4
COC(=O)c1sc(NC(=O)c2cc(C)on2)nc1C,i,1%,-3,-1
Cc1noc(C)c1COc1ccccc1C(=O)N1CCN(S(=O)(=O)c2cccc([N+](=O)[O-])c2)CC1,i,0%,-11,-57*
O=C(CCCn1c(=O)c2ccccc2n(Cc2ccccc2)c1=O)NCc1ccco1,i,2%,-10,1
CC(OC(=O)CN(C)S(=O)(=O)c1ccc(Cl)cc1)C(=O)Nc1ncc(Cl)cc1Cl (stereo not given),i,0%,-4,-1
Nc1ccn(Cc2cccc(Cl)c2)n1,i,4%,-4,-3
Cc1cc(-c2ccc(C)c(S(=O)(=O)N3CC(=O)Nc4ccccc43)c2)on1,i,5%,16,-35*
Cc1nc2nc(Cc3ccccc3)[nH]n2c(=O)c1Cl,-114%*,-5%,8,0
O=C(c1cc2cc(F)ccc2[nH]1)N1CCc2ccccc21,i,-9%,-4,0
Cc1cc(C(=O)Nc2nnc(C(F)(F)F)s2)cs1,i,2%,-18,-34*
N#Cc1c(NC(=O)CN2CCOCC2)oc(-c2ccccc2)c1-c1ccccc1,-107%*,0%,-3,-1
CC(C)OC(=O)CSc1nc2cc3c(cc2cc1C#N)OCO3,-97%*,5%[46.1 µM],-7,2
CC(=O)C1=C(O)C(=O)N(c2ccc(O)cc2)C1c1cccc(F)c1 (stereo not given),i,4%,-80*,1
Cc1ccccc1NC(=O)CSc1nnc(-c2ccccc2)n1-c1ccccc1,-98%*,-16%,5,0
Cc1cc(Cl)c2oc(C(=O)N3CCOCC3)c(C)c2c1,i,.,.,-35*
COc1ccc(CNCc2ccncc2)cc1OC,i,-4%,-9,-65*
Cc1cc(C)c(C#N)c(SCC(=O)c2ccc(Cl)cc2Cl)n1,i,-2%,-22,3
CCn1c(=S)sc2c(=O)n(CC(=O)Nc3ccccc3)c(C)nc21,i,-4%,-14,-1
